# From PubChem BioAssay (NCATS)
# Results filed as inconclusive are left out. A call without a number means that no potency is given here. A number with no mark means an inactive call. Activity calls are given as the source filed them. The call rests on the fitted dose curve; in most records, active means well fitted cell-killing curve with a large enough effect; inconclusive means small, poorly fitted or top-dose-only effect, or effect the other way; inactive means no such curve, though single readings can be large or run the other way.
# Experiments:
# [1] = Quantitative High-Throughput drug screen in 47 multiple myeloma cell lines against the NCATS MIPE library collection: OCIMY1_PLB cell viability assay (AID 1918979); further: nearly all actives have a fitted effect of over 35% in size
# How it was run: (§1)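 ATP-based luminescence (CellTiter-Glo, 5 min RT incubation) quantified surviving cells following two days' treatment with MIPE 4.0 agents at 37 °C, 5% CO2.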
# [2] = Quantitative High-Throughput drug screen in 47 multiple myeloma cell lines against the NCATS MIPE library collection: KMS28PE_JCRB cell viability assay (AID 1918983); further: nearly all actives have a fitted effect of over 35% in size; further: potency means the concentration at half of the fitted maximal effect
# How it was run: as §1
# [3] = Quantitative High-Throughput drug screen in 47 multiple myeloma cell lines against the NCATS MIPE library collection: OCIMY5_PLB cell viability assay (AID 1918988); further: nearly all actives have a fitted effect of over 65% in size; further: potency means the concentration at half of the fitted maximal effect
# How it was run: as §1
# [4] = Quantitative High-Throughput drug screen in 47 multiple myeloma cell lines against the NCATS MIPE library collection: OPM1_PLB cell viability assay (AID 1918989); further: nearly all actives have a fitted effect of over 40% in size; further: potency means the concentration at half of the fitted maximal effect
# How it was run: as §1
# [5] = Quantitative High-Throughput drug screen in 47 multiple myeloma cell lines against the NCATS MIPE library collection: SKMM1_PLB cell viability assay (AID 1919863); settings: SKMM1 myeloma viability, CellTiter-Glo ATP, 48 h; viability: stronger effect = lower value; further: nearly all actives have a fitted effect of over 35% in size; further: potency means the concentration at half of the fitted maximal effect
# How it was run: as §1
# [6] = Quantitative High-Throughput drug screen in 47 multiple myeloma cell lines against the NCATS MIPE library collection: U266_ATCC cell viability assay (AID 1919864); further: nearly all actives have a fitted effect of over 35% in size; further: potency means the concentration at half of the fitted maximal effect
# How it was run: as §1
# [7] = Quantitative High-Throughput drug screen in 47 multiple myeloma cell lines against the NCATS MIPE library collection: XG1_PLB cell viability assay (AID 1919866); further: nearly all actives have a fitted effect of over 35% in size; further: potency means the concentration at half of the fitted maximal effect
# How it was run: as §1
# [8] = Quantitative High-Throughput drug screen in 47 multiple myeloma cell lines against the NCATS MIPE library collection: UTMC2_PLB cell viability assay (AID 1919868); settings: CellTiter-Glo ATP luminescence, 48 h; viability (% of DMSO control): at 45.8 µM (top of the series); further: nearly all actives have a fitted effect of over 55% in size; further: potency means the concentration at half of the fitted maximal effect
# How it was run: as §1
# [9] = Quantitative High-Throughput drug screen in 47 multiple myeloma cell lines against the NCATS MIPE library collection: PE2_PLB cell viability assay (AID 1919869); further: nearly all actives have a fitted effect of over 35% in size; further: potency means the concentration at half of the fitted maximal effect
# How it was run: as §1
# [10] = Quantitative High-Throughput drug screen in 47 multiple myeloma cell lines against the NCATS MIPE library collection: PCM6_Riken cell viability assay (AID 1919870); further: nearly all actives have a fitted effect of over 30% in size; further: potency means the concentration at half of the fitted maximal effect
# How it was run: as §1
# [11] = Quantitative High-Throughput drug screen in 47 multiple myeloma cell lines against the NCATS MIPE library collection: RPMI8226_ATCC cell viability assay (AID 1919871); further: nearly all actives have a fitted effect of over 30% in size; further: potency means the concentration at half of the fitted maximal effect
# How it was run: as §1
# [12] = Quantitative High-Throughput drug screen in 47 multiple myeloma cell lines against the NCATS MIPE library collection: OPM2_DSMZ cell viability assay (AID 1919872); further: nearly all actives have a fitted effect of over 30% in size; further: potency means the concentration at half of the fitted maximal effect
# How it was run: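 Viability readout: CellTiter-Glo luminescence following 5 min room-temperature incubation with reagent. Prior exposure: 48 h, 37C, humidified 5% CO2, 500 cells per well.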
# [13] = Quantitative High-Throughput drug screen in 47 multiple myeloma cell lines against the NCATS MIPE library collection: MM1S_ATCC cell viability assay (AID 1918980); further: nearly all actives have a fitted effect of over 45% in size; further: potency means the concentration at half of the fitted maximal effect
# How it was run: as §1
# [14] = Quantitative High-Throughput drug screen in 47 multiple myeloma cell lines against the NCATS MIPE library collection: LP1_DSMZ cell viability assay (AID 1918982); further: nearly all actives have a fitted effect of over 35% in size; further: potency means the concentration at half of the fitted maximal effect
# How it was run: as §1
# [15] = Quantitative High-Throughput drug screen in 47 multiple myeloma cell lines against the NCATS MIPE library collection: OCIMY7_PLB cell viability assay (AID 1918987); further: nearly all actives have a fitted effect of over 65% in size; further: potency means the concentration at half of the fitted maximal effect
# How it was run: as §1
# [16] = Quantitative High-Throughput drug screen in 47 multiple myeloma cell lines against the NCATS MIPE library collection: XG6_PLB cell viability assay (AID 1919865); further: nearly all actives have a fitted effect of over 40% in size; further: potency means the concentration at half of the fitted maximal effect
# How it was run: as §1
# [17] = Quantitative High-Throughput drug screen in 47 multiple myeloma cell lines against the NCATS MIPE library collection: KMS34_JCRB cell viability assay (AID 1918985); further: nearly all actives have a fitted effect of over 40% in size; further: potency means the concentration at half of the fitted maximal effect
# How it was run: as §1
# [18] = Quantitative High-Throughput drug screen in 47 multiple myeloma cell lines against the NCATS MIPE library collection: VP6_DJ cell viability assay (AID 1919867); further: nearly all actives have a fitted effect of over 40% in size; further: potency means the concentration at half of the fitted maximal effect
# How it was run: as §1
# [19] = Quantitative High-Throughput drug screen in 47 multiple myeloma cell lines against the NCATS MIPE library collection: L363_DSMZ cell viability assay (AID 1918984); further: nearly all actives have a fitted effect of over 40% in size
# How it was run: as §1
# [20] = Quantitative High-Throughput drug screen in 47 multiple myeloma cell lines against the NCATS MIPE library collection: MM1R_ATCC cell viability assay (AID 1918981); further: nearly all actives have a fitted effect of over 35% in size; further: potency means the concentration at half of the fitted maximal effect
# How it was run: as §1
smiles,measurement,setting,value
CN[C@@H]1Cc2cccc3[nH]c(=O)n(c23)C1,Potency,[1],inactive
same,Potency,[2],inactive
same,Potency,[3],20.9 µM (active)
same,Potency,[4],inactive
same,viability,[5],93.2%
same,Potency,[6],inactive
same,Potency,[7],inactive
same,Potency,[8],inactive
same,Potency,[9],inactive
same,Potency,[10],inactive
same,Potency,[11],inactive
same,Potency,[12],inactive
CCN1C[C@]2(OC(=O)c3ccccc3NC(C)=O)CC[C@H](OC)[C@@]34[C@H]5CC6[C@@H](OC)C[C@](O)(C(C[C@@H]23)[C@@H]14)[C@@]5(O)[C@@H]6OC,Potency,[13],inactive
same,Potency,[14],inactive
same,Potency,[2],inactive
same,Potency,[15],inactive
same,Potency,[3],inactive
same,Potency,[4],inactive
same,Potency,[6],inactive
same,Potency,[16],inactive
same,Potency,[7],inactive
same,Potency,[9],inactive
same,Potency,[10],inactive
same,Potency,[11],inactive
same,Potency,[12],inactive
CN1[C@H]2CC(O)C[C@H]1[C@H]1O[C@H]12 (some centres not stated),Potency,[13],18.7 µM (active)
same,Potency,[14],18.7 µM (active)
same,Potency,[2],20.9 µM (active)
same,Potency,[17],18.7 µM (active)
same,Potency,[15],3.32 µM (active)
same,Potency,[3],18.7 µM (active)
same,Potency,[4],18.7 µM (active)
same,Potency,[5],23.5 µM (active)
same,Potency,[6],23.5 µM (active)
same,Potency,[16],7.43 µM (active)
same,Potency,[7],9.35 µM (active)
same,Potency,[18],9.35 µM (active)
same,Potency,[9],20.9 µM (active)
same,Potency,[10],11.8 µM (active)
same,Potency,[11],18.7 µM (active)
same,Potency,[12],23.5 µM (active)
C=C1C[C@H]2[C@H]3CCC(=O)[C@@]3(C)CC[C@@H]2[C@@]2(C)C=CC(=O)C=C12,Potency,[14],inactive
same,Potency,[15],9.35 µM (active)
same,Potency,[6],20.9 µM (active)
same,Potency,[11],18.7 µM (active)
same,Potency,[12],inactive
Oc1ccc2c3c1O[C@H]1c4[nH]c5c(c4C[C@@]4(O)[C@@H](C2)N(CC2CC2)CC[C@]314)C[C@@]1(O)[C@H]2Cc3ccc(O)c4c3[C@@]1(CCN2CC1CC1)[C@H]5O4,Potency,[13],inactive
same,Potency,[14],inactive
same,Potency,[2],inactive
same,Potency,[19],inactive
same,Potency,[17],inactive
same,Potency,[4],inactive
same,Potency,[16],inactive
same,Potency,[7],inactive
same,Potency,[9],inactive
same,Potency,[10],inactive
same,Potency,[11],inactive
same,Potency,[12],inactive
O=S(=O)(CC1CS1)c1ccc(Oc2ccccc2)cc1 (configuration not stated),Potency,[13],14.8 µM (active)
same,Potency,[20],16.6 µM (active)
same,Potency,[3],20.9 µM (active)
same,Potency,[4],18.7 µM (active)
same,Potency,[5],20.9 µM (active)
same,Potency,[6],14.8 µM (active)
same,Potency,[16],13.2 µM (active)
same,Potency,[7],14.8 µM (active)
same,Potency,[9],16.6 µM (active)
same,Potency,[10],23.5 µM (active)
COC(=O)[C@@H](N)CCCN=C(N)N[N+](=O)[O-],Potency,[13],inactive
same,Potency,[20],inactive
same,Potency,[14],inactive
same,Potency,[2],inactive
same,Potency,[17],inactive
same,Potency,[6],inactive
same,Potency,[16],inactive
same,Potency,[7],inactive
same,Potency,[9],inactive
same,Potency,[11],inactive
same,Potency,[12],inactive
O=C1CCC[C@@H]2[C@H]3CCCN4CCC[C@@H](CN12)[C@@H]34,Potency,[4],inactive
same,Potency,[16],inactive
same,Potency,[7],inactive
same,Potency,[8],inactive
same,Potency,[9],inactive
same,Potency,[10],inactive
same,Potency,[12],inactive
O=C(N[C@@H](COc1ccc2[nH]c(=O)[nH]c2c1)c1ccccc1)c1cccn(Cc2ccc(F)c(F)c2)c1=O,Potency,[13],16.6 µM (active)
same,Potency,[17],inactive
same,Potency,[16],18.7 µM (active)
same,Potency,[7],5.26 µM (active)
same,Potency,[12],inactive
Cc1nc(-c2ccc(-c3ccc(C(=O)N4CCc5cc6c(cc54)C4(CCN(C)CC4)CO6)cc3)c(C)c2)no1,Potency,[13],inactive
same,Potency,[14],inactive
same,Potency,[4],inactive
same,viability,[5],124%
same,Potency,[7],inactive
same,Potency,[9],inactive
same,Potency,[12],inactive
CC(=O)Nc1ccc(OC[C@](C)(O)C(=O)Nc2ccc([N+](=O)[O-])c(C(F)(F)F)c2)cc1,Potency,[4],inactive
same,Potency,[7],inactive
same,Potency,[8],inactive
same,Potency,[10],inactive
C[C@]12CC[C@H]3[C@@H](CCC4=CC(=O)CC[C@@]43C)[C@H]1CC[C@H]2O,Potency,[13],inactive
same,Potency,[2],inactive
same,Potency,[17],inactive
same,viability,[5],133%
same,Potency,[16],inactive
same,Potency,[8],inactive
same,Potency,[9],inactive
same,Potency,[10],inactive
same,Potency,[11],inactive
same,Potency,[12],inactive
COc1cc2cc(c1Cl)N(C)C(=O)C[C@H](OC(=O)C(C)C)[C@]1(C)O[C@H]1[C@H](C)[C@@H]1C[C@@](O)(NC(=O)O1)[C@H](OC)C=CC=C(C)C2,Potency,[13],inactive
same,Potency,[20],inactive
same,Potency,[14],inactive
same,Potency,[2],inactive
same,Potency,[19],inactive
same,Potency,[17],inactive
same,Potency,[3],inactive
same,Potency,[4],inactive
same,viability,[5],50.1%
same,Potency,[6],inactive
same,Potency,[16],inactive
same,Potency,[7],inactive
same,Potency,[8],inactive
same,Potency,[9],inactive
same,Potency,[10],inactive
same,Potency,[11],inactive
same,Potency,[12],inactive
CC(C)N[C@@H]1CCn2c(=O)[nH]c3cccc(c32)[C@@H]1O,Potency,[13],0.372 µM (active)
same,Potency,[20],6.62 µM (active)
same,Potency,[2],20.9 µM (active)
same,Potency,[17],10.5 µM (active)
same,Potency,[3],0.118 µM (active)
same,Potency,[4],11.8 µM (active)
same,Potency,[6],1.66 µM (active)
same,Potency,[16],2.35 µM (active)
same,Potency,[7],3.32 µM (active)
same,Potency,[8],10.5 µM (active)
same,Potency,[9],4.18 µM (active)
same,Potency,[10],5.26 µM (active)
CCCCCC[C@H]1C(=O)O[C@H](C)[C@H](NC(=O)c2cccc(NC=O)c2O)C(=O)O[C@@H](C)[C@@H]1OC(=O)CC(C)C,Potency,[13],4.69 µM (active)
same,Potency,[14],0.059 µM (active)
same,Potency,[2],0.372 µM (active)
same,Potency,[3],0.0662 µM (active)
same,Potency,[4],0.148 µM (active)
same,Potency,[5],5.26 µM (active)
same,Potency,[6],0.372 µM (active)
same,Potency,[16],0.105 µM (active)
same,Potency,[7],0.0235 µM (active)
same,Potency,[18],0.0469 µM (active)
same,Potency,[8],0.0526 µM (active)
same,Potency,[9],0.209 µM (active)
same,Potency,[10],0.0526 µM (active)
same,Potency,[11],1.05 µM (active)
c1cc2c(cc1[C@H]1OC[C@H]3[C@H]1CO[C@H]3c1ccc3c(c1)OCO3)OCO2,Potency,[2],inactive
same,Potency,[4],inactive
same,viability,[5],134%
same,Potency,[16],26.4 µM (active)
same,Potency,[7],inactive
same,Potency,[18],inactive
same,Potency,[10],inactive
same,Potency,[11],inactive
same,Potency,[12],inactive
COc1ccc(CC2NCCc3cc(OC)c(OC)cc32)cc1OC (configuration not stated),Potency,[14],inactive
same,Potency,[2],inactive
same,Potency,[4],inactive
same,viability,[5],129%
same,Potency,[6],inactive
same,Potency,[18],9.35 µM (active)
same,Potency,[9],inactive
same,Potency,[10],8.33 µM (active)
same,Potency,[11],inactive
same,Potency,[12],inactive
C[C@@]12OC(=O)[C@]1([C@@H](O)[C@@H]1C=CCCC1)NC(=O)[C@H]2CCCl,Potency,[13],0.0053 µM (active)
same,Potency,[14],0.0166 µM (active)
same,Potency,[2],0.0083 µM (active)
same,Potency,[17],0.0105 µM (active)
same,Potency,[3],0.0047 µM (active)
same,Potency,[4],0.001 µM (active)
same,Potency,[5],0.105 µM (active)
same,Potency,[6],0.0132 µM (active)
same,Potency,[18],0.001 µM (active)
same,Potency,[8],0.0235 µM (active)
same,Potency,[9],0.0083 µM (active)
same,Potency,[10],0.0105 µM (active)
same,Potency,[11],0.0296 µM (active)
same,Potency,[12],0.0372 µM (active)
Cc1ccccc1-n1c(Cn2cnc3c(N)ncnc32)nc2cccc(C)c2c1=O,Potency,[13],0.526 µM (active)
same,Potency,[20],0.187 µM (active)
same,Potency,[2],0.296 µM (active)
same,Potency,[17],0.148 µM (active)
same,Potency,[3],1.66 µM (active)
same,Potency,[4],0.332 µM (active)
same,Potency,[5],0.526 µM (active)
same,Potency,[16],0.469 µM (active)
same,Potency,[7],0.209 µM (active)
same,Potency,[18],0.187 µM (active)
same,Potency,[8],0.0662 µM (active)
same,Potency,[9],0.296 µM (active)
same,Potency,[10],1.66 µM (active)
same,Potency,[12],1.05 µM (active)
CC1=NN=C(c2ccc(N)cc2)c2cc3c(cc2C1)OCO3,Potency,[14],inactive
same,Potency,[3],18.7 µM (active)
same,Potency,[4],inactive
same,viability,[5],125%
same,Potency,[16],inactive
same,Potency,[7],inactive
same,Potency,[9],inactive
same,Potency,[10],inactive
same,Potency,[11],inactive
same,Potency,[12],inactive
